# Reference: PubChem BioAssay AID1159580 (chemical genetic matrix, 2015)
# Hit rate of the full screen: of about 5,500 compounds, about 2,000 (36%) were called active. Not shown: some 18% with an inconclusive outcome. The list shows a part of the results. A number with no mark means an inactive call. Cut-off read from the data, not from the text of the source: active = normalized growth mostly below about 0.91 (no sharp cut-off); inconclusive = no clear call, values can overlap the other calls; inactive = mostly above about 0.92.
# Test: chemical genetic growth profiling, strain panel (AID 1159580);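 note: tested at 20 µM; growth read once vehicle control cultures reached saturation at 30 °C; 1 = growth at the plate median or of vehicle wells; lower values mean less growth of the strain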
# Conditions: growth OD
compound,measurement,setting,value
CCOC(=O)CCCCCCCCCCCCC1C=CCC1 (centres undefined),normalized growth,"S. cerevisiae deletion strains, locus YJR066W, strain TOR1, hits give low values",0.902
same,normalized growth,"S. cerevisiae deletion strains, locus YJR075W, strain HOC1, hits give low values",0.062 (active)
same,normalized growth,"S. cerevisiae deletion strains, locus YKL009W, strain mrt4, hits give low values",0.729 (active)
same,normalized growth,"S. cerevisiae deletion strains, locus YKL068W, hits give low values",0.984
same,normalized growth,"S. cerevisiae deletion strains, locus YKL085W, strain MDH1 (second series), hits give low values",0.627 (active)
same,normalized growth,"S. cerevisiae deletion strains, locus YKL085W, strain MDH1, hits give low values",0.627 (active)
same,normalized growth,"S. cerevisiae deletion strains, locus YKL160W, strain elf1, hits give low values",1
same,normalized growth,"S. cerevisiae deletion strains, locus YKR001C, strain vps1, hits give low values",0.0645 (active)
same,normalized growth,"S. cerevisiae deletion strains, locus YKR026C, strain gcn3, hits give low values",0.975
same,normalized growth,"S. cerevisiae deletion strains, locus YKR091W, strain srl3, hits give low values",0.983
same,normalized growth,"S. cerevisiae deletion strains, locus YLL001W, strain dnm1, hits give low values",1
same,normalized growth,"S. cerevisiae deletion strains, locus YLL026W, hits give low values",0.961
same,normalized growth,"S. cerevisiae deletion strains, locus YLL041C, strain sdh2, hits give low values",0.992
same,normalized growth,"S. cerevisiae deletion strains, locus YLR027C, strain aat2, hits give low values",0.973
same,normalized growth,"S. cerevisiae deletion strains, locus YLR039C, strain RIC1, hits give low values",0.0918 (active)
same,normalized growth,"S. cerevisiae deletion strains, locus YLR058C, strain SHM2, hits give low values",0.0501 (active)
same,normalized growth,"S. cerevisiae deletion strains, locus YLR102C, strain apc9, hits give low values",0.0639 (active)
same,normalized growth,"S. cerevisiae deletion strains, locus YLR113W, strain HOG1, hits give low values",1.01
same,normalized growth,"S. cerevisiae deletion strains, locus YLR221C, strain rsa3, hits give low values",0.938
same,normalized growth,"S. cerevisiae deletion strains, locus YLR258W, strain gsy2, hits give low values",0.946
same,normalized growth,"S. cerevisiae deletion strains, locus YLR262C, strain YPT6 (second series), hits give low values",0.942
same,normalized growth,"S. cerevisiae deletion strains, locus YLR262C, strain YPT6, hits give low values",0.102 (active)
same,normalized growth,"S. cerevisiae deletion strains, locus YLR268W, strain sec22, hits give low values",0.0626 (active)
same,normalized growth,"S. cerevisiae deletion strains, locus YLR320W, strain mms22, hits give low values",0.808 (active)
same,normalized growth,"S. cerevisiae deletion strains, locus YLR330W, strain CHS5, hits give low values",0.0514 (active)
same,normalized growth,"S. cerevisiae deletion strains, locus YLR342W, strain FKS1 (second series), hits give low values",0.0786 (active)
same,normalized growth,"S. cerevisiae deletion strains, locus YLR342W, strain FKS1, hits give low values",0.954
same,normalized growth,"S. cerevisiae deletion strains, locus YLR357W, strain rsc2, hits give low values",1
same,normalized growth,"S. cerevisiae deletion strains, locus YLR370C, strain arc18, hits give low values",0.994
same,normalized growth,"S. cerevisiae deletion strains, locus YLR371W, strain rom2, hits give low values",0.0661 (active)
same,normalized growth,"S. cerevisiae deletion strains, locus YLR384C, strain iki3, hits give low values",0.965
same,normalized growth,"S. cerevisiae deletion strains, locus YLR418C, strain cdc73, hits give low values",0.0873 (active)
same,normalized growth,"S. cerevisiae deletion strains, locus YML016C, strain PPZ1, hits give low values",0.0464 (active)
same,normalized growth,"S. cerevisiae deletion strains, locus YML032C, strain rad52, hits give low values",0.0734 (active)
same,normalized growth,"S. cerevisiae deletion strains, locus YML120C, strain ndi1, hits give low values",0.994
same,normalized growth,"S. cerevisiae deletion strains, locus YML124C, strain tub3, hits give low values",0.063 (active)
same,normalized growth,"S. cerevisiae deletion strains, locus YMR058W, strain fet3, hits give low values",0.991
same,normalized growth,"S. cerevisiae deletion strains, locus YMR078C, strain ctf18, hits give low values",0.0817 (active)
same,normalized growth,"S. cerevisiae deletion strains, locus YMR125W, strain sto1, hits give low values",0.951
same,normalized growth,"S. cerevisiae deletion strains, locus YMR129W, hits give low values",0.993
same,normalized growth,"S. cerevisiae deletion strains, locus YMR205C, strain PFK2, hits give low values",0.864 (active)
same,normalized growth,"S. cerevisiae deletion strains, locus YMR223W, strain ubp8, hits give low values",0.0615 (active)
same,normalized growth,"S. cerevisiae deletion strains, locus YMR231W, strain pep5, hits give low values",0.971
same,normalized growth,"S. cerevisiae deletion strains, locus YMR307W, strain GAS1, hits give low values",0.12 (active)
same,normalized growth,"S. cerevisiae deletion strains, locus YNL067W, strain RPL9B, hits give low values",0.0497 (active)
same,normalized growth,"S. cerevisiae deletion strains, locus YNL071W, strain lat1, hits give low values",0.808 (active)
same,normalized growth,"S. cerevisiae deletion strains, locus YNL128W, strain TEP1, hits give low values",0.0632 (active)
same,normalized growth,"S. cerevisiae deletion strains, locus YNL153C, strain GIM3, hits give low values",0.0549 (active)
same,normalized growth,"S. cerevisiae deletion strains, locus YNL183C, strain NPR1, hits give low values",0.893
same,normalized growth,"S. cerevisiae deletion strains, locus YNL209W, strain ssb2, hits give low values",0.982
same,normalized growth,"S. cerevisiae deletion strains, locus YNL233W, strain BNI4, hits give low values",0.0592 (active)
same,normalized growth,"S. cerevisiae deletion strains, locus YNL248C, strain rpa49, hits give low values",1.01
same,normalized growth,"S. cerevisiae deletion strains, locus YNL250W, strain rad50, hits give low values",0.848 (active)
same,normalized growth,"S. cerevisiae deletion strains, locus YNL271C, strain bni1, hits give low values",0.146 (active)
same,normalized growth,"S. cerevisiae deletion strains, locus YNL298W, strain CLA4, hits give low values",0.0648 (active)
same,normalized growth,"S. cerevisiae deletion strains, locus YNL307C, strain MCK1, hits give low values",0.0657 (active)
same,normalized growth,"S. cerevisiae deletion strains, locus YNL322C, strain KRE1 (second series), hits give low values",0.998
same,normalized growth,"S. cerevisiae deletion strains, locus YNL322C, strain KRE1, hits give low values",0.047 (active)
same,normalized growth,"S. cerevisiae deletion strains, locus YNR049C, strain mso1, hits give low values",0.987
same,normalized growth,"S. cerevisiae deletion strains, locus YNR052C, strain pop2, hits give low values",0.0632 (active)
same,normalized growth,"S. cerevisiae deletion strains, locus YOL006C, strain TOP1, hits give low values",0.119 (active)
same,normalized growth,"S. cerevisiae deletion strains, locus YOL012C, strain htz1",0.179 (active)
same,normalized growth,"S. cerevisiae deletion strains, locus YOL147C, strain pex11, hits give low values",0.0616 (active)
same,normalized growth,"S. cerevisiae deletion strains, locus YOR001W, strain rrp6, hits give low values",1
same,normalized growth,"S. cerevisiae deletion strains, locus YOR061W, strain CKA2, hits give low values",0.0461 (active)
same,normalized growth,"S. cerevisiae deletion strains, locus YOR069W, strain VPS5, hits give low values",0.0484 (active)
same,normalized growth,"S. cerevisiae deletion strains, locus YOR070C, strain gyp1, hits give low values",0.962
same,normalized growth,"S. cerevisiae deletion strains, locus YOR080W, strain dia2, hits give low values",0.99
same,normalized growth,"S. cerevisiae deletion strains, locus YOR083W, strain WHI5, hits give low values",1
same,normalized growth,"S. cerevisiae deletion strains, locus YOR106W, strain vam3, hits give low values",0.976
same,normalized growth,"S. cerevisiae deletion strains, locus YOR136W, strain idh2, hits give low values",0.0725 (active)
same,normalized growth,"S. cerevisiae deletion strains, locus YOR144C, strain elg1, hits give low values",0.0688 (active)
same,normalized growth,"S. cerevisiae deletion strains, locus YOR184W, strain ser1, hits give low values",0.0609 (active)
same,normalized growth,"S. cerevisiae deletion strains, locus YOR231W, strain MKK1, hits give low values",0.984
same,normalized growth,"S. cerevisiae deletion strains, locus YOR265W, strain rbl2, hits give low values",0.982
same,normalized growth,"S. cerevisiae deletion strains, locus YOR270C, strain vph1, hits give low values",1.01
same,normalized growth,"S. cerevisiae deletion strains, locus YOR290C, strain snf2, hits give low values",0.962
same,normalized growth,"S. cerevisiae deletion strains, locus YOR316C, strain cot1, hits give low values",0.0601 (active)
same,normalized growth,"S. cerevisiae deletion strains, locus YPL051W, strain arl3, hits give low values",0.989
same,normalized growth,"S. cerevisiae deletion strains, locus YPL078C, strain atp4, hits give low values",0.979
same,normalized growth,"S. cerevisiae deletion strains, locus YPL106C, strain sse1, hits give low values",1.12
same,normalized growth,"S. cerevisiae deletion strains, locus YPL240C, strain hsp82, hits give low values",0.988
same,normalized growth,"S. cerevisiae deletion strains, locus YPL256C, strain CLN2, hits give low values",1.03
same,normalized growth,"S. cerevisiae deletion strains, locus YPR119W, strain clb2, hits give low values",0.0692 (active)
same,normalized growth,"S. cerevisiae deletion strains, locus YPR141C, strain kar3, hits give low values",0.99
same,normalized growth,"S. cerevisiae deletion strains, locus YPR163C, strain tif3, hits give low values",0.0692 (active)
same,normalized growth,"S. cerevisiae deletion strains, locus YPR167C, strain met16, hits give low values",0.0627 (active)
same,normalized growth,"S. cerevisiae deletion strains, strain wtn01, hits give low values",0.0688 (active)
same,normalized growth,"S. cerevisiae strains, strain wild type, hits give low values",0.0499 (active)
